# Screening results deposited in PubChem BioAssay by National Center for Advancing Translational Sciences (NCATS).
# HEK293 tox = cytotoxicity in counter-screen for GLP-1R inverse agonists; Potency, µM (top dose mostly 38.3 µM), without a hit: at the top dose activity change, negative = inhibition, hits mostly inhibitors; HEK293 cAMP-luciferase reporter cells, luminescence, 24 h; AID 624418; actives 0.13% (n = 410,000);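 further: loss of luciferase light is scored as toxicity; on the % scale 0 is the no-effect control and ±100 the full control effect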
#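 Here, cytotoxicity is scored as loss of luminescence. The MLSMR collection was tested on cells seeded in medium containing 10% Nu serum, with a 24 hr compound exposure preceded by 12 hours of culture.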
# Gal4-VP16 FLuc = Gal4-VP16 reporter inhibition counter-screen. actives 3.5% (n = 310,000). Drosophila S2 Gal4-VP16 UAS-luciferase, luminescence, 20 h. Potency, µM (series often up to 53.6 µM), for inactives: at the top dose activity, negative = inhibition, hits mostly inhibitors;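 further: Gal4-VP16 expression switched on by copper sulfate through the metallothionein promoter; on the % scale 0 is the no-effect control and ±100 the full control effect; nearly all actives have a fitted effect of over 50% in size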
# RORg inh = inhibitors of mouse ROR gamma transcriptional activity; P51450; Drosophila S2 Gal4-RORgamma UAS-luciferase reporter, 20 h; Potency, µM (titrated, usually from 53.6 µM), without a hit: at the top dose activity change, negative = inhibition, usual class: inhibitors; actives 5.4% (n = 310,000); further: on the % scale 0 is the no-effect control and ±100 the full control effect; nearly all actives have a fitted effect of over 60% in size
# Target sequence (P51450 whole entry, looked up, the tested form may be a part): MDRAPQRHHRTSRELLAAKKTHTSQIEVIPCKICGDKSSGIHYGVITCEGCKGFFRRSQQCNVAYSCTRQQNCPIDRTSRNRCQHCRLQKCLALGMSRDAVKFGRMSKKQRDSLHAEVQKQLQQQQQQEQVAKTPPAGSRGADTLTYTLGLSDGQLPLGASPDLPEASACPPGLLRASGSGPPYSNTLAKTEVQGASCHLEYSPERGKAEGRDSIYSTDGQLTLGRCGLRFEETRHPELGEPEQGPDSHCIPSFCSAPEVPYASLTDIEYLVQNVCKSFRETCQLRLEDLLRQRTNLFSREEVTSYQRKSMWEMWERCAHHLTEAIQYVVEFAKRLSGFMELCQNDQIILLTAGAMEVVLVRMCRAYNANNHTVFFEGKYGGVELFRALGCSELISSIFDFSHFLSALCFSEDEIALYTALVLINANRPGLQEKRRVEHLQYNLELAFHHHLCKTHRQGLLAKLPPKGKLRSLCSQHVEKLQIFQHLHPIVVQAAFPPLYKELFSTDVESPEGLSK
#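 Schneider cells (Drosophila), stable Gal4 DBD–ROR gamma + UAS-luc; 1 hr cmpd preincubation; Cu2+ induction 700 uM final; 20 hr ambient; luminescence.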
# GLP1R ag = agonists of human GLP-1 receptor. P43220. HEK293 GLP-1R CRE-luciferase, luminescence, 4-6 h; cells express a hypersensitive GLP-1R form. Potency, µM (series often up to 45.6 µM), for the others: at the highest dose activation, most hits filed as activators. actives 0.007% (n = 380,000). AID 624172; further: % of control where 0% means no effect
# GLP1R inv ag = inverse agonists of human GLP-1 receptor; HEK293 GLP-1R CRE-luciferase, luminescence, 24 h; GLP-1R form is constitutively active; actives 1.6% (n = 410,000); AID 624417; Potency, µM (highest dose often 38.3 µM), inactives show at the highest dose activity change, negative = inhibition, usual class: inhibitors; further: on the % scale 0 is the no-effect control and ±100 the full control effect; nearly all actives have a fitted effect of over 55% in size
#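 Constitutively active GLP-1R drives a cAMP-responsive luciferase in stably transfected HEK293 cells; test compounds are added after overnight (12 h) attachment and left 24 hr, and signal loss in luminescence marks inhibition.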
# Numbers without * were called inactive; ? = inconclusive; . = no result shown; [ ] = another dose, or the depositor's remark. This is a sample that favours compounds with a hit; in the whole collection about 5.9% have one here. The call rests on the fitted dose curve; in most records, active means well fitted curve in the direction sought with a large enough effect; inconclusive means small, poorly fitted or top-dose-only effect, or another doubt; inactive means no such curve, though single readings can be large; an effect the other way counts as inactive or inconclusive. Potency means the concentration at half of the fitted maximal effect.
SMILES,HEK293 tox,Gal4-VP16 FLuc,RORg inh,GLP1R ag,GLP1R inv ag
Cc1cc([C@](C)(N)C(=O)O)ccc1P(=O)(O)O,.,-9.4%,9.3%,.,.
CC(C)OC(=O)CSc1nc(Cc2ccccc2)nc2ccccc12,4.4%,-1.5%,-29.2%,15.5%,12.6µM*
COc1ccc(-c2cn3c(C)c(C(=O)Nc4cc(NC(C)=O)ccc4OC)sc3n2)cc1,-22.0%,?,12.6µM*,-6.6%,0.0%
COc1ccc(OC)c(Nc2nc(NCCCN(C)C)nc(N)c2[N+](=O)[O-])c1,?,10µM*,10µM*,17.1%,?
FC(F)Oc1ccc(NC(=S)NC2CCSc3ccccc32)cc1 (stereo not given),?,-1.7%,-7.7%,-12.3%,?
C/C(=N\NC(=O)c1ccc(-c2ccccc2)cc1)c1ccco1,0.0%,6.0%,-12.5%,13.6%,-5.6%
CN(C)CCNC(=S)Nc1cccc(Cl)c1,-6.9%,-7.7%,-15.1%,4.5%,-17.6%
CCN(CC)CCCNC(=O)CCC(=O)Nc1ccc2nc(N3CCC(C)CC3)cc(C)c2c1,16.1%,0.2%,2.3%,11.2%,7.08µM*
COc1cc(NC(=O)CC(C)n2nc(C)cc2C)cc(OC)c1 (stereo not given),3.7%,.,.,.,0.5%
C#C[C@@]1(O)CC[C@@H]2[C@@H]3CCC4=CC(=O)CC[C@@H]4[C@H]3CC[C@]21C,.,-0.6%[17 µM],3.9%[16.9 µM],.,.
Cc1ccc(C(=O)/C=C/c2cn(CC(O)CN3CCc4ccccc43)c3ccccc23)cc1 (stereo not given),-10.6%,.,.,.,?
CN(Cc1ccco1)C(=O)CN1C(=O)NC(c2ccccc2)(c2ccccc2)C1=O,-3.5%,.,.,-0.7%,?
Nc1c(Cl)ncnc1N/N=C/c1ccccn1,-7.6%,0.891µM*,0.398µM*,-5.0%,?
COc1cc(-c2n[nH]c(=S)n2-c2ccc(C)cc2)cc(OC)c1OC,-4.2%,0.0%,14.8%,-0.5%,62.0%
O=[N+]([O-])c1ccc(/C=N/Nc2ncccc2[N+](=O)[O-])s1,1.12µM*,.,.,-0.2%,?
O=C(Nn1cc(C(=O)Nc2ccccc2F)c2ccccc2c1=O)c1cnccn1,-6.0%[7.66 µM],?,?,-2.2%,12.3%[7.66 µM]
Cc1sc2ncnc(N/N=C/c3cccc(O)c3)c2c1C,16.9%,?,?,24.2%,16.4%
FC(F)Oc1ccc(NC(=S)N2CCN(Cc3ccccc3)CC2)cc1,-0.7%,-6.2%,?,1.3%,?
Cc1ccc(C(=O)CC2(O)C(=O)N(CCc3ccccc3)c3ccc(Br)cc32)o1 (stereo not given),-29.8%,-16.5%,-22.3%,1.9%,7.94µM*
COc1ccccc1CNC(=O)CSCc1cnn(-c2ccccc2)c1-n1cccc1,-11.6%,-10.5%,22.7%,7.0%,0.0%
CCOc1ccc(S(=O)(=O)Nc2ccc(O)c(Sc3ncn[nH]3)c2)cc1,-7.5%,3.55µM*,?,-1.4%,10.6%
COC(=O)c1ccccc1NC(=O)N1CCc2c(sc3c2CCCC3)C1c1ccc(F)cc1 (stereo not given),-1.2%,.,.,.,0.9%
CCC(=O)N1CCc2cc(S(=O)(=O)N(C)c3cccc(C)c3)ccc21,-4.6%,.,.,0.1%,13.2%
CC1=C(C(=O)OC(C)C)C(c2cccc([N+](=O)[O-])c2)n2c(cc(=O)[nH]c2=S)N1 (stereo not given),-0.5%,-18.2%,12.6µM*,-11.7%,-0.1%
COc1ccc(N=CC2=C(O)c3ccccc3C2=O)c(OC)c1,-24.9%,3.98µM*,3.98µM*,-19.6%,?
SMILES,HEK293 tox,Gal4-VP16 FLuc,RORg inh,GLP1R ag,GLP1R inv ag
Cc1ccc(Cn2cnc3nc4c(cc3c2=O)CC(C)CC4)cc1 (stereo not given),6.4%,.,.,.,40.1%
COc1ccc(-c2cc(C(C)=O)c(C)n2CCC(=O)Nc2ccc(C(F)(F)F)cc2)cc1,-22.7%,.,.,.,-34.1%
C=CCSc1nnc(NC(=O)c2nc(SCC)ncc2Cl)s1,-8.6%,?,11.2µM*,-7.5%,0.3%
O=C(CCc1ccccc1)N1CCc2c([nH]c3ccccc23)C1c1ccc(Cl)cc1 (stereo not given),0.6%,.,.,.,?
CSc1nnc(NC(=O)c2nc(S(=O)(=O)Cc3ccccc3F)ncc2Cl)s1,-3.3%,10µM*,15.8µM*,-4.9%,?
CC(C)=N/N=C1\NC(=O)C(C)S1 (stereo not given),-19.0%,?,11.2µM*,12.2%,-18.4%
C#CCn1c(S(=O)(=O)Cc2ccc(F)cc2)nc(-c2ccccc2)c1-c1ccccc1,3.8%,3.8%,4.3%,-3.5%,5.62µM*
CSC(N)=NCCCC(N)C(=O)O (stereo not given),.,4.9%,-0.4%,.,.
CCOC(=O)C(=Cc1cc(=O)c(OC)co1)C(=O)OCC,?,5.01µM*,4.47µM*,-6.6%,?
c1cnc(N2CCN(c3ncnc4c3oc3ccccc34)CC2)nc1,.,-0.2%,30.3%,.,.
Cc1ccc(C)c(C(=O)N2CCC(c3nc4c(nnn4Cc4ccccc4)c(=O)[nH]3)CC2)c1,-9.4%,.,.,.,?
O=C(CCOc1ccccc1)Nc1nnc(-c2ccc3c(c2)OCCO3)o1,-23.6%,20µM*,8.91µM*,0.6%,?
Cc1ccc(NC(=O)Cn2c(=O)n(CCCCC(=O)NCc3ccc4c(c3)OCO4)c(=O)c3ccccc32)cc1,2.1%,.,.,1.2%,5.4%
COc1ccc(N2CCN(C(=S)Nc3ccc(C)cc3)CC2)cc1,-2.3%,-2.2%,10µM*,-6.2%,-19.8%
CC(=O)Nc1nnc(-c2ccco2)o1,36.6%,5.5%,-19.1%,-0.6%,8.8%
CSc1ncnc2c1ncn2C1OC(CO)C(O)C1O (stereo not given),.,-7.9%,0.4%,.,.
Cc1cc(C)n(S(=O)(=O)/C=C/c2ccccc2)n1,-13.1%,-1.2%,15.8µM*,-14.6%,?
CCCOc1ccc(-c2c(C(=O)N/N=C/c3ccc(OCC)cc3)nnn2-c2nonc2N)cc1,-20.5%,10µM*,10µM*,0.5%,-4.8%
O=C(CSc1nnc(CNC(=O)c2ccco2)o1)Nc1nc2ccccc2s1,2.9%,10µM*,2.51µM*,-3.0%,-22.3%
S=C(NCCCc1ccccc1)Nc1ccc(Cl)cc1,?,5.01µM*,4.47µM*,-15.7%,?
CCN(CC)c1ccc(/C=N/NC(=S)NCc2ccc(OC)cc2)cc1,-2.0%,1.41µM*,0.891µM*,14.4%,23.3%
Cc1cc(OCC(=O)NCC2(N3CCN(C)CC3)CCCCC2)cc(C)c1Cl,-34.2%,.,.,.,?
c1ccc(Nc2nc3ccccc3[nH]2)nc1,?,?,2µM*,1.0%,?
COc1cccc(Cn2c(=O)n(-c3ccc(Br)cc3F)c(=O)c3sc4ccccc4c32)c1,-2.2%,.,.,2.9%,-18.8%
O=S(=O)(CCN1CCOCC1)c1ccc(Oc2ccc(S(=O)(=O)CCN3CCOCC3)cc2)cc1,-19.0%,7.94µM*,?,1.9%,23.0%
COc1ccc(-c2c(C)nn(-c3ccccc3)c2N)cc1,-1.5%,5.8%,-0.3%,-1.6%,0.0%
